The structures appear in SMILES notation. Where “and” joins values, the source holds several entries; their conditions need not be identical. Identical values can stand only once. Some compounds were tested as several samples or in several runs, with calls that do not always agree. Calls of active or inactive are those of the source. The calls were made as follows: active = hit-call score of the fitted dose curve at least 0.9, where 1 is the maximum; inactive = score below 0.9.

Read-out in this assay: urokinase plasminogen activator (uPA), PLAU (gene 5328)
In words: BSK_BE3C_uPA: BioMAP Diversity Plus: BE3C Assay for urokinase plasminogen activator (uPA) Biomarker Activity (AID 2283038). The following applies: primary human bronchial epithelial cells; actives raise or lower the signal. On the procedure:
BSK_BE3C is a cell-based, multiplexed-readout assay that uses bronchial epithelial cell, a human lung primary cell, with measurements taken at 24 hours after chemical dosing in a 96-well plate.BSK_BE3CA is an assay component measured in the BSK_BE3C assay. It measures uPA antibody related to regulation of gene expression using ELISA technology.Data from the assay component BSK_BE3CA was analyzed into 1 assay endpoint. This assay endpoint, BSK_BE3CA, was analyzed with bidirectional fitting relative to DMSO as the negative control and baseline of activity. Using a type of binding reporter, gain or loss-of-signal activity can be used to understand changes in the signaling as they relate to the gene PLAU. Furthermore, this assay endpoint can be referred to as a primary readout, because this assay has produced multiple assay endpoints where this one serves a signaling function. To generalize the intended target to other relatable targets, this assay endpoint is annotated to the protease intended target family, where the subfamily is serine protease.
The levels of cell surface (or secreted, indicated by the prefix "s") biomarker endpoints were measured by ELISA. Overt cytotoxicity to cells in confluent adherent cultures (all systems other than the BT system) was assessed by measuring total protein levels using sulforhodamine B (SRB) staining in parallel cultures at the time of biomarker measurements, indicated as SRB endpoints. For proliferation assays for adherent cell types, individual cell types are cultured at sub-confluence and relative cell numbers quantified by SRB staining at time points optimized for each system (48 h: 3C and CASM3C systems; 72 h: BT and HDF3CGF systems; 96 h: SAg system). SRB was performed by staining cells with 0.1% SRB after fixation with 10% TCA and reading wells at 560 nm.Viability and proliferation of PBMC (T cells) was quantified by Alamar Blue reduction for the SAg and BT systems. For PBMC viability (referred to as PBMC Cytotoxicity within the assay endpoint names), cells were plated (75,000/well in a 96-well plate) and then chemical samples added for 1 h before addition of activators, SEB and TSST-1 (20 ng/mL final concentration each). Cells were incubated for 90 h. Then, Alamar Blue (20 uL/well) (Invitrogen, Cat DAL1100) was added for 6 h, and the plates were read with a fluorescence microplate reader at 546/580 nm (excitation/emission). For PBMC proliferation, cells were plated and activated as above but incubated for only 16 h prior to addition of Alamar Blue. Plates were read after 6 h.
In the case of `CCC(=C(c1ccc(O)cc1)c1ccc(OCCN(C)C)cc1)c1ccccc1`, the AC50 was 9.93 µM (active).

As for `CCOC(=O)CC(O)(CC(=O)OCC)C(=O)OCC`, the outcome was inactive. Take `c1ccc2c(c1)ccc1ccccc12`: the result was inactive. As to `Oc1cccc(O)c1`, the result was inactive.

With `CCN(CC)CCNc1ccc(CNC=O)c2sc3ccc(OC)cc3c(=O)c12`, the AC50 was 20 µM (active). Take `CN1CCC[C@H]1c1cccnc1`: the outcome was inactive. The same measure, in the same setting: under `CCC(C)(C)C1CCC(O)CC1` (stereo not given) stands “inactive”.

As for `CCCOc1sc(C(=O)N2CCC(c3cc(CN)ccc3F)CC2)c(C)c1Br`, the AC50 was 5.88 µM (active). Turning to `C=C(C)C(=O)OCCC(F)(F)C(F)(F)C(F)(F)C(F)(F)C(F)(F)C(F)(F)F`, the result was inactive. On the same count and under the same terms, under `CC(C)CCCCCCOC(=O)CCCCC(=O)OCCCCCCC(C)C` stands “inactive”; under `COC(=O)CCCCC(=O)OC`, “inactive”; under `OC1CCCCC1`, “inactive”.

`CCCCCCC(=O)O`: the result was inactive.

As for `Cc1cc(CCN2CCN(c3nsc4ccccc34)CC2)cc2c1NC(=O)CC2(C)C`, the AC50 is 31.3 µM (active). For the molecule `CCCCCCCCCCCCN1CCCC1=O`, the AC50 is 35.1 µM (active). As to `CC(=O)CC(C)(C)O`, the outcome was inactive. On to `OCCC(F)(F)C(F)(F)C(F)(F)C(F)(F)C(F)(F)C(F)(F)C(F)(F)C(F)(F)F`, for which the AC50 was 27.9 µM (active) and 27.7 µM (active); the result was inactive.

In the case of `COCC(C)O` (stereo not given), the result was inactive. Take `NC(=O)N(O)[C@@H]1C=C[C@H](Oc2cccc(Oc3ccc(F)cc3)c2)C1`: the result was inactive. The same measure, in the same setting: under `CN(C)C=O` stands “inactive”; under `COCC(C)OCC(C)O` (stereo not given), “inactive”; under `O=c1c(-c2ccc(O)cc2)coc2cc(O)ccc12`, “inactive”.

As to `C#C[C@]1(O)CC[C@H]2[C@@H]3CCC4=CC(=O)CC[C@@H]4[C@H]3CC[C@@]21C`, the outcome was inactive. Turning to `CC(C)(C)c1ccc(O)c(C(C)(C)C)c1`, the AC50 is 30.7 µM (active). Take `CC(C)(C)c1cccc(C(C)(C)C)c1O`: the result was inactive. Same read-out and setting: the entry for `Cc1cc(C)c(O)c(C)c1` is “inactive”.

Turning to `FC(F)(I)C(F)(F)C(F)(F)C(F)(F)C(F)(F)C(F)(F)I`, the AC50 was 40.3 µM (active) [middle of 5 runs]. As to `CCCCCCCC(=O)O`, the outcome was inactive.

For `CN1CCN(c2ccccc2/C=C2\SCCN(c3ccc(Cl)c(Cl)c3)C2=O)CC1`, the AC50 was 30.4 µM (active). The same measure, in the same setting: under `NC(=O)N1C(=O)C(C(=O)c2cc(Cl)cs2)c2cc(F)c(Cl)cc21` (stereo not given) stands 6.91 µM (active). `Nc1cccc2c(N)cccc12`: the outcome was inactive. The same measure, in the same setting: under `CCCCOCCO` stands “inactive”.

As for `Oc1cc2ccccc2c2ccccc12`, the AC50 was 13.9 µM (active). Turning to `CCCCCCCCC(=O)O`, the outcome was inactive. As to `Cc1oc(-c2ccccc2)nc1CCOc1ccc(C[C@H](Nc2ccccc2C(=O)c2ccccc2)C(=O)O)cc1`, the AC50 is 1.8 µM (active). Consider `O=[N+]([O-])c1ccc(O)cc1`, for which the result was inactive.

`CC(C)(C)c1cc(C(C)(C)C)c(O)c(C(C)(C)C)c1`: the AC50 was 5.06 µM (active).

For `CCCCCCCCCCCCCCCS(=O)(=O)Oc1ccccc1`, the outcome was inactive. Take `c1ccc2c(c1)Cc1ccccc1-2`: the outcome was inactive.

Usually AC50 stands for the concentration at which the activity in the assay is half-maximal.

Source of the values: PubChem BioAssay (EPA / NIEHS).
